This is an account of results in PubChem BioAssay (Tox21).

Molecules are shown by their SMILES. Several values for one entry are separate records, joined by “and”; a condition that tells them apart may be missing. Equal values may be shown once. Records with an inconclusive call do not appear. Activity calls are given as the source filed them. Calls come from the whole dose curve; as a rule, active = well fitted curve in the direction sought with a large enough effect in the repeat runs; inconclusive = weak or mixed curves; inactive = no such curve, though single readings can be large; an effect the other way counts as inactive or inconclusive.
% is set by controls: 0 for no effect and ±100 for the full control effect; potency is the fitted concentration of half-maximal effect.

Chain of Aryl hydrocarbon receptor (Homo sapiens) (P35869 whole entry, looked up): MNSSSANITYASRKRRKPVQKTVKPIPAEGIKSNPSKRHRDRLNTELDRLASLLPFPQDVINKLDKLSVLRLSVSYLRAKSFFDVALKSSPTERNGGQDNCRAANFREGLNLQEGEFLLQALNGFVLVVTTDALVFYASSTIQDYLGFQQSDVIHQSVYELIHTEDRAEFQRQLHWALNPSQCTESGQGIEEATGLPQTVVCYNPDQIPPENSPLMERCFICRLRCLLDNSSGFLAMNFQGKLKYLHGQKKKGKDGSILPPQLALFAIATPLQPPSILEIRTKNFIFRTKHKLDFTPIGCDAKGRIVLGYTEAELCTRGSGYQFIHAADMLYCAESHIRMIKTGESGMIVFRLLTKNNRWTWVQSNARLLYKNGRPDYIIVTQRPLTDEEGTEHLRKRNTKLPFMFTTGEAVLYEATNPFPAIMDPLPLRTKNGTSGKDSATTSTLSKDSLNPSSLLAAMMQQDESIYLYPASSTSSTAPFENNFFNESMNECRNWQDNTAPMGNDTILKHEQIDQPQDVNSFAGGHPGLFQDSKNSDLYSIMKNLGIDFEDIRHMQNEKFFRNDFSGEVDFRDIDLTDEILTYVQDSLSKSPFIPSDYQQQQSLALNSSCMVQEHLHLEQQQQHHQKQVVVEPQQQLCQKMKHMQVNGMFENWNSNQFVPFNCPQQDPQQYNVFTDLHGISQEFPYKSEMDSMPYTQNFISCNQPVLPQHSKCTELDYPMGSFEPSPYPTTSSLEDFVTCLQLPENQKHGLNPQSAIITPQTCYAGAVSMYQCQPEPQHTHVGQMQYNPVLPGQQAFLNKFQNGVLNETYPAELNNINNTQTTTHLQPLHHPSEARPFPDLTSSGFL

Test system in the first assay: not listed separately
The assay is described as follows: qHTS assay to identify aromatase inhibitors - cell viability counter screen (AID 743084).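 Note: cells stimulated with testosterone during compound exposure; nearly all actives have a fitted effect of over 55% in size.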 Conditions: MCF-7 aro ERE viability, CellTiter-Fluor, 24 h; series mostly up to 70.3 µM; activity change, negative = cytotoxicity: at the top concentration.
For `CCCN(CCC)c1c([N+](=O)[O-])cc(C(F)(F)F)c(N)c1[N+](=O)[O-]`, the Potency was 54.3 µM (active).

For the compound `CCc1oc2ccccc2c1C(=O)c1cc(Br)c(O)c(Br)c1`, the “activity change, negative = cytotoxicity” value is -0.488% (inactive).

In the case of `CCN(CC)CCNC(=O)c1c(C)[nH]c(/C=C2\C(=O)Nc3ccc(F)cc32)c1C`, the Potency was 26.6 µM (active).

As for `CCOC(=O)/C=C(C)/C=C/C=C(C)/C=C/c1c(C)cc(OC)c(C)c1C`, the “activity change, negative = cytotoxicity” value is -1.03% (inactive).

`N=C1N=C(N)c2ccccc21`: the Potency was 61.1 µM (active).

`Cc1cc(N)c(S(=O)(=O)O)cc1Cl`: the “activity change, negative = cytotoxicity” value is -0.289% [at 95 µM] (inactive).

As for `N#CSc1ccc(N)c([N+](=O)[O-])c1`, the Potency is 38.8 µM (active).

Another assay has as its target Aryl hydrocarbon receptor (Homo sapiens) (UniProt P35869). In words: qHTS assay to identify small molecule that activate the aryl hydrocarbon receptor (AhR) signaling pathway (AID 743085).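 For activation: HG2L7.5c1 human HepG2 liver cells with stably integrated DRE-driven firefly reporter.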 Note: nearly all actives have a fitted effect of over 15% in size. The following applies: HepG2 AhR-luc (HG2L7.5c1), luciferase, 24 h; series mostly up to 70.3 µM; activation: at the top concentration. The essentials:
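Luminescence read-out: ONE-Glo reagent, 30 min at room temperature, in HG2L7.5c1 HepG2 reporter cells treated 24 h at 37C. Viability was measured beforehand by CellTiter-Fluor fluorescence after 30 min at 37C.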
A general note: qHTS replaces the single test concentration by a dilution series.
In the case of `CC1(C)CCC(C)(C)c2cc(C(=O)Nc3ccc(C(=O)O)cc3)ccc21`, the “activation” value was 0.0984% (inactive).

Turning to `C[n+]1ccn(Cc2ccccc2)c1`, the “activation” value is -1.76% (inactive).

As for `CCOC(=O)c1nc(C(Cl)(Cl)Cl)n(-c2ccc(Cl)cc2Cl)n1`, the “activation” value is 2.92% (inactive).

Consider `CSc1ccc2c(c1)C(N1CCN(C)CC1)Cc1ccccc1S2` (stereo unspecified), for which the “activation” value is -5.33% (inactive).

`Oc1ccc(Cl)cc1Sc1cc(Cl)ccc1O`: the Potency result is “inactive”.

On to `CCOc1nc2cccc(C(=O)OC(C)OC(=O)OC3CCCCC3)c2n1Cc1ccc(-c2ccccc2-c2nn[nH]n2)cc1` (stereo unspecified), for which the “activation” value is -0.622% (inactive).

Take `OCCN(CCO)c1nc(N2CCCCC2)c2nc(N(CCO)CCO)nc(N3CCCCC3)c2n1`: the “activation” value was -0.288% (inactive).

In the case of `O=c1cccccc1O`, the “activation” value was 0.297% [at 95 µM] (inactive).

Regarding `O=C1c2ccccc2Cc2ccccc21`, the “activation” value was 0.392% [at 95 µM] (inactive).

For `Fc1ccc([C@@H]2CCNC[C@H]2COc2ccc3c(c2)OCO3)cc1`, the “activation” value is -12.4% (inactive).

`O=CC=C(c1ccccc1)c1ccccc1`: the “activation” value is 0.619% [at 95 µM] (inactive).

Turning to `CCOc1ccc2nc3cc(N)ccc3c(N)c2c1`, the Potency was 11.9 µM (active).

As to `O=c1c(-c2ccccc2)c1-c1ccccc1`, the “activation” value is -0.135% (inactive).

For `O=C(Nc1cccc([N+](=O)[O-])c1)c1cc2ccccc2cc1O`, the Potency is 2.43 µM (active).

In the case of `COc1ccc(CN2CCN(C(c3ccc(F)cc3)c3ccc(F)cc3)CC2)c(OC)c1OC`, the “activation” value is 5.39% (inactive).

Consider `C/C=C1/C(=O)C[C@H]2[C@@H]3CCC4=CC(=O)CC[C@]4(C)[C@H]3CC[C@]12C`, for which the “activation” value is -1.17% (inactive).

As to `NC(=NCCCCCCN=C(N)/N=C(\N)Nc1ccc(Cl)cc1)/N=C(\N)Nc1ccc(Cl)cc1`, the Potency result was “inactive”.

Consider `CCCCCCOC(=O)c1ccc(O)cc1`, for which the Potency result is “inactive”.

For `COc1c(C)c2c(c(O)c1C/C=C(\C)CCC(=O)O)C(=O)OC2`, the “activation” value is 4.1% [at 32.5 µM] (inactive).

Regarding `Cc1cc2c(cc1C(F)(F)F)N(C(=O)Nc1ccc(Oc3cccnc3C)nc1)CC2`, the “activation” value was -0.339% (inactive).

Regarding `O=C1CCCCCN1SSN1CCCCCC1=O`, the “activation” value was -0.095% (inactive).

`Nc1c2ccccc2nc2ccccc12`: the Potency was 11.9 µM (active) and 13.5 µM (active).

Consider `CN1CCC(Nc2ncc3ncnc(Nc4ccc(F)c(Cl)c4)c3n2)CC1`, for which the Potency was 13.3 µM (active).

Take `OCc1c[nH]c2ccccc12`: the Potency is 5.14 µM (active).

For `CCCCCCCCS(=O)C(C)Cc1ccc2c(c1)OCO2` (stereo unspecified), the Potency is 27.8 µM (active).

Regarding `O=C(NOCC1CC1)c1ccc(F)c(F)c1Nc1ccc(I)cc1Cl`, the “activation” value was -2.05% (inactive).

`NC(=O)N1C(=O)C(C(=O)c2cc(Cl)cs2)c2cc(F)c(Cl)cc21` (stereo unspecified): the Potency is 24.3 µM (active).

Regarding `CCCN(CCC)C(=O)C(CCC(=O)OCCCN1CCN(CCOC(=O)Cc2c(C)n(C(=O)c3ccc(Cl)cc3)c3ccc(OC)cc23)CC1)NC(=O)c1ccccc1` (stereo unspecified), the Potency was 29.8 µM (active).

For the compound `COc1cc(-c2nc(NC(=O)c3cc4cc(C)cc(C)c4n3CC(=O)O)sc2CCC2CCCCC2)c(OC)cc1Cl`, the “activation” value is -0.332% (inactive).
